According to the supplement of paper PMC10849652:
Of roughly 7,900 targets only a part is listed; those with a hit were picked by preference. About 0.6% of all pairs of compound and target were hits.

Assays:
Assay in all cases: log2 fold change, soluble protein after heating vs DMSO (PISA); higher = thermal stabilisation; K562 cells, 10 uM, 30 min; active = over 0.2 and 3.5 SD of the protein, either way, in both replicates (recomputed)
[1] = compound: CC[C@@H]1C(=O)N(C)c2cnc(Nc3ccc(C(=O)NC4CCN(C)CC4)cc3OC)nc2N1C1CCCC1
Summary of the method: (§1)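 K562 cells at 2×10^6 cells/mL were given 10 μM compound for 30 min. Aliquots then went through 3 min of heating across 48°C-58°C, were pooled, and were extracted in PBS with 0.5% NP-40 at 4°C, and the supernatant after 21,000xg for 90 min was quantified by TMTpro 16plex LC-MS/MS with channel sums equalised. Thermal stability relative to control samples, from duplicates, is given as log2 fold change.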

[2] = compound: CC[C@@H]1C(=O)N(C)c2cnc(Nc3ccc(C(=O)N[C@H]4CC[C@H](N5CCN(CC6CC6)CC5)CC4)cc3OC)nc2N1C(C)C [volasertib]
Summary of the method: as §1

[3] = compound: CC[C@H](C)N1C=C(C2=C(C=C(C=C21)C3=CN=C(C=C3)N4CCNCC4)C(=O)NCC5=C(C=C(NC5=O)C)C)C
Summary of the method: as §1

[4] = compound: CC[C@H](C)[C@@H](C(=O)N[C@@H]([C@@H](C)O)C(=O)N[C@@H](CC(C)C)C(=O)[C@]1(CO1)C)NC(=O)[C@H]([C@@H](C)CC)N(C)C(=O)C [epoxomicin]
Summary of the method: as §1

[5] = compound: CCn1c(C(=O)N(C2CC2)C2CC2)cc2c3c(ncn3C)c(Nc3cc(C)n(C)n3)nc21
Summary of the method: as §1

[6] = compound: CCn1cc(-c2ccnc3[nH]c(-c4cccc(CN(C)C)c4)cc23)c(-c2ccc(NC(=O)N(C)C)cc2)n1
Summary of the method: as §1

[7] = compound: CN(C)CC(=O)Nc1ccc2[nH]c(=O)c3ccccc3c2c1
Summary of the method: as §1

[8] = compound: CN(CCOC1=CC=C(C=C1)C[C@H]2C(=O)NC(=O)S2)C3=CC=CC=N3 (racemic) [rosiglitazone]
Summary of the method: as §1

[9] = compound: CN1C2=C(C3=C1C(=O)N(N=C3)CC4=CC(=CC=C4)N)SC(=C2)S(=O)C
Summary of the method: as §1

[10] = compound: CN1CCC(CNc2ccc3ncc(-c4cccc(OC(F)(F)F)c4)n3n2)CC1
Summary of the method: as §1

[11] = compound: CN1CCN(CCOc2cc(OC3CCOCC3)c3c(Nc4c(Cl)ccc5c4OCO5)ncnc3c2)CC1 [saracatinib]
Summary of the method: as §1

[12] = compound: CN1CCN(c2nc(C3=C(c4c[nH]c5ccccc45)C(=O)NC3=O)c3ccccc3n2)CC1 [sotrastaurin]
Summary of the method: as §1

[13] = compound: CN1CC[C@H](c2c(O)cc(O)c3c(=O)cc(-c4ccccc4Cl)oc23)[C@H](O)C1 [alvocidib]
Summary of the method: as §1

[14] = compound: CN1CCc2c(c3ccccc3n2Cc2ccc(C(=O)NO)cc2)C1 [Tubastatin A]
Summary of the method: as §1

[15] = compound: CNC(=O)C1=CC=CC=C1NC2=NC(=NC=C2Cl)NC3=C(C=C(C=C3)N4CCOCC4)OC
Summary of the method: as §1

[16] = compound: CNC(=O)c1ccc(Nc2ncc(C(F)(F)F)c(NCc3nccnc3N(C)S(C)(=O)=O)n2)cc1 [defactinib]
Summary of the method: as §1

[17] = compound: CNCc1ccc(-c2[nH]c3cc(F)cc4c3c2CCNC4=O)cc1 [rucaparib]
Summary of the method: as §1

[18] = compound: CNc1nc(-c2ccc3c(N)n[nH]c3c2)cc(N2C[C@@H](C(=O)NC3CCCCC3)CC[C@H]2C)n1
Summary of the method: as §1

[19] = compound: COC(=O)N[C@@H](C)CNc1nccc(-c2cn(C(C)C)nc2-c2cc(Cl)cc(NS(C)(=O)=O)c2F)n1 [encorafenib]
Summary of the method: as §1

[20] = compound: COC(=O)[C@H](CCSC)NC(=O)C1=C(C=C(C=C1)NC[C@H](CS)N)C2=CC=CC=C2
Summary of the method: as §1

Measured: log2 fold change

IGF2BP2 (UniProt Q9Y6M1)
UniProt Q9Y6M1, sequence (Q9Y6M1 whole entry, looked up): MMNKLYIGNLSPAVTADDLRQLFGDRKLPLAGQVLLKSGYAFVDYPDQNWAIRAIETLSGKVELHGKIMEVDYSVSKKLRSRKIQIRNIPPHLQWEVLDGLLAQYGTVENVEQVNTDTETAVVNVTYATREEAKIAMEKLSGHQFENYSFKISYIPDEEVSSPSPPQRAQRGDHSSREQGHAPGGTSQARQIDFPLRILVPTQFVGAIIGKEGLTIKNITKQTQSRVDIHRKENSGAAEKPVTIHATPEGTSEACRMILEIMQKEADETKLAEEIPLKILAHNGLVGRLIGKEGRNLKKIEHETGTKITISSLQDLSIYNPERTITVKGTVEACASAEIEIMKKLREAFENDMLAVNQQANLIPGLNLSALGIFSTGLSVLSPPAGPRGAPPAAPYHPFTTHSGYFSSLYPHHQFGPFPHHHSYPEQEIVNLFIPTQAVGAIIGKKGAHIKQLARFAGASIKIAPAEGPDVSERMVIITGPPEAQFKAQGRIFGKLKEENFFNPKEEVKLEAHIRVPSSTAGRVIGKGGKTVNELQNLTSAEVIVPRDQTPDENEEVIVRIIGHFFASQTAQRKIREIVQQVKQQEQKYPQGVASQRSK
inactive: [1] 0.176 | [2] -0.076 | [3] -0.063 | [4] -0.203 | [5] 0.016 | [6] 0.076 | [7] 0.01 | [8] -0.044 | [9] 0.432 | [10] -0.016 | [11] -0.122 | [12] -0.035 | [13] 0.209 | [14] 0.168 | [15] 0.044 | [16] 0.147 | [17] 0.446 | [18] 0.145 | [19] 0.106 | [20] -0.066

FDXR isoform 7 (UniProt P22570)
UniProt P22570, sequence (P22570 whole entry, looked up): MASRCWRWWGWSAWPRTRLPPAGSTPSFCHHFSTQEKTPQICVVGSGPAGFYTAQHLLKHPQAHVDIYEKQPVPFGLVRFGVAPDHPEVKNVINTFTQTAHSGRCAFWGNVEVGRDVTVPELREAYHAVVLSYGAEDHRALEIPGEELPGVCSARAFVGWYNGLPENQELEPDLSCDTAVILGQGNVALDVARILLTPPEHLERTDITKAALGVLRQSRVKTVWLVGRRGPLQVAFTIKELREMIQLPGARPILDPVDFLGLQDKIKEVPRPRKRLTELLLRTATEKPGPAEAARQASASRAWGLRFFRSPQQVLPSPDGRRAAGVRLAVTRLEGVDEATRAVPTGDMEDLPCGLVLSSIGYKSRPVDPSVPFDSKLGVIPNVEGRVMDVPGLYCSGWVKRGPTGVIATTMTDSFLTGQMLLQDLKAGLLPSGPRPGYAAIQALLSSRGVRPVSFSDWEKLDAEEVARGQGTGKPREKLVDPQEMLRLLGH
active: [10] -0.387
inactive: [1] 0.052 | [2] 0.003 | [3] 0.025 | [4] 0.059 | [5] 0.01 | [6] -0.144 | [7] 0.012 | [8] 0.035 | [9] -0.097 | [11] -0.027 | [12] 0.116 | [13] -0.058 | [14] -0.01 | [15] -0.012 | [16] -0.115 | [17] -0.035 | [18] 0.034 | [19] -0.034 | [20] -0.023

GALNT1 (UniProt Q10472)
inactive: [1] -0.06 | [3] -0.011 | [4] -0.068 | [5] -0.005 | [6] -0.041 | [7] -0.011 | [8] 0.003 | [9] -0.074 | [10] 0.106 | [11] -0.026 | [12] 0.03 | [13] -0.005 | [14] 0.064 | [15] 0.039 | [16] -0.046 | [17] 0.008 | [18] -0.047 | [19] -0.037 | [20] -0.005
active: [2] -0.218

GAGE12F (UniProt P0CL80)
UniProt P0CL80, sequence (P0CL80 whole entry, looked up): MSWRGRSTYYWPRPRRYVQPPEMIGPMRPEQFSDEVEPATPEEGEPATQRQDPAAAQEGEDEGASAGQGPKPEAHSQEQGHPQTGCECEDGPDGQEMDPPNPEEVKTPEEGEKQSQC
inactive: [1] 0.037 | [2] 0.069 | [3] -0.033 | [4] 0.034 | [5] -0.039 | [6] -0.058 | [7] -0.095 | [8] 0.002 | [9] -0.049 | [10] -0.234 | [11] 0.007 | [12] 0.053 | [13] 0.052 | [14] 0.009 | [15] -0.081 | [16] 0.095 | [17] 0.033 | [18] -0.051 | [19] -0.031 | [20] -0.02

HNRNPF (UniProt P52597)
inactive: [1] -0.049 | [3] 0.128 | [4] 0.009 | [5] -0.066 | [6] -0.027 | [7] 0.051 | [8] 0.037 | [9] 0.052 | [10] -0.153 | [11] -0.042 | [12] -0.121 | [13] -0.088 | [14] 0.086 | [15] 0.004 | [16] -0.253 | [17] 0.098 | [18] 0.004 | [19] 0.119 | [20] -0.06
active: [2] -0.587

HDGFL2 (UniProt Q7Z4V5)
inactive: [1] -0.019 | [2] 0.014 | [3] -0.043 | [4] 0.012 | [5] -0.006 | [6] 0.015 | [7] -0.011 | [8] -0.004 | [9] 0.006 | [10] -0.033 | [11] 0.01 | [12] 0.119 | [13] 0.007 | [14] 0.013 | [15] -0.061 | [16] -0.07 | [17] -0.051 | [18] -0.058 | [19] -0.016 | [20] 0.036

GNB2 (UniProt P62879)
inactive: [1] 0.122 | [2] 0.103 | [3] 0.003 | [4] 0.046 | [5] -0.01 | [6] -0.023 | [7] -0.042 | [8] -0.01 | [9] -0.079 | [11] -0.033 | [12] 0.019 | [13] 0.001 | [14] 0.015 | [15] -0.002 | [16] -0.028 | [17] -0.004 | [18] 0.039 | [19] 0.005 | [20] -0.065
active: [10] 0.3

HMGB3 (UniProt O15347)
UniProt O15347, sequence (O15347 whole entry, looked up): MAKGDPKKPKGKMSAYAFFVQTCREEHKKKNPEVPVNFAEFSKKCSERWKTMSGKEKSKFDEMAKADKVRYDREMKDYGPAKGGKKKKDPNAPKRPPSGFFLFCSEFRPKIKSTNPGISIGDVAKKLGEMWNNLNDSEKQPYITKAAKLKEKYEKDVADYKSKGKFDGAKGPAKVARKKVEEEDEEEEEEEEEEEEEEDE
inactive: [1] -0.182 | [2] 0.064 | [3] 0.053 | [4] -0.007 | [5] 0.015 | [6] -0.021 | [7] -0.022 | [8] 0 | [9] -0.039 | [10] 0.015 | [11] 0.05 | [12] 0.031 | [13] -0.022 | [14] 0 | [15] -0.076 | [16] 0.089 | [17] 0.008 | [18] -0.073 | [19] -0.063 | [20] 0.021

GAPVD1 isoform 6 (UniProt Q14C86)
UniProt Q14C86, sequence (Q14C86 whole entry, looked up): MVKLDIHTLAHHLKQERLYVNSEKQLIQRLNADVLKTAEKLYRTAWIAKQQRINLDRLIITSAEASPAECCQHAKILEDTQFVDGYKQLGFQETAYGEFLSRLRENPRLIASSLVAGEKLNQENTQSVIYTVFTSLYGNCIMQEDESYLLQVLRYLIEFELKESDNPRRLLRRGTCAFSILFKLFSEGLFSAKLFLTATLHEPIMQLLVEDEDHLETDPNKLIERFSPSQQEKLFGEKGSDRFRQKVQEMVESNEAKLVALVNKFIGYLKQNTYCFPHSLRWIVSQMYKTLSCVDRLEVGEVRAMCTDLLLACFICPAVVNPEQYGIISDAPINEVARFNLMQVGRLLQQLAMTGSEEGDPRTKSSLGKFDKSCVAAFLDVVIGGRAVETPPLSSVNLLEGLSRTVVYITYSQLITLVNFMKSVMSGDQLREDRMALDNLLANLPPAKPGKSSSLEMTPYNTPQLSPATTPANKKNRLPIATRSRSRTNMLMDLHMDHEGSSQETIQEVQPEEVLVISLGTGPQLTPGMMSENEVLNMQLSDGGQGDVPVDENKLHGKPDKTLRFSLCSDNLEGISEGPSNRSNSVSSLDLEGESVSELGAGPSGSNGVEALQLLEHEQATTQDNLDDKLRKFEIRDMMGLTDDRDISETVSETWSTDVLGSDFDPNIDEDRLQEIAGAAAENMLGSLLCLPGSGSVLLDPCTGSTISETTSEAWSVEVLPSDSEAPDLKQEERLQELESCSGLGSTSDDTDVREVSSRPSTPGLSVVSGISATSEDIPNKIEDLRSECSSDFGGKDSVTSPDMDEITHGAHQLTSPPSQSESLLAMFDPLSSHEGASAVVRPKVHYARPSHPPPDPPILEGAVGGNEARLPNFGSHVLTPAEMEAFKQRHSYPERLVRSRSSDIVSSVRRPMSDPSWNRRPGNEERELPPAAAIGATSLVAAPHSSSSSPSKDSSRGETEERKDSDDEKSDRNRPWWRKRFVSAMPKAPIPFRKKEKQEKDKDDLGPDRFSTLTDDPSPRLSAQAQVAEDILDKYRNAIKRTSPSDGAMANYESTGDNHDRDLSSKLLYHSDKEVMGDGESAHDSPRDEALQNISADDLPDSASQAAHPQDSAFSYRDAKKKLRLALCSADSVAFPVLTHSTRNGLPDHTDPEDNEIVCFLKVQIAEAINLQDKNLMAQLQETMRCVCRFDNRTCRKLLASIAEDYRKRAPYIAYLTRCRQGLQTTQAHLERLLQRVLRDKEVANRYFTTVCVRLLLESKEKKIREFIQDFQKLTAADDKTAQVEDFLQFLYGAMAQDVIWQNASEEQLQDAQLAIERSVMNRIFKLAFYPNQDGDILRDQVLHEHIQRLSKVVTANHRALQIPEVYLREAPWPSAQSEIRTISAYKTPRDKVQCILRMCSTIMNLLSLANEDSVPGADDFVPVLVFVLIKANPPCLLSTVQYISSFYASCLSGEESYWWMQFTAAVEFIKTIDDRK
active: [2] -0.585
inactive: [1] -0.12 | [3] 0.034 | [4] -0.015 | [5] -0.061 | [6] -0.016 | [7] 0.038 | [8] 0.034 | [9] 0.083 | [10] -0.197 | [11] -0.04 | [12] -0.158 | [13] -0.063 | [14] -0.009 | [15] -0.007 | [16] -0.07 | [17] 0.103 | [18] 0.032 | [19] 0.125 | [20] -0.043

GNAS (UniProt Q5JWF2)
inactive: [1] 0.125 | [2] 0.164 | [3] 0.032 | [4] 0.011 | [5] 0.016 | [6] 0 | [7] -0.02 | [8] 0.006 | [9] -0.03 | [10] 0.057 | [11] -0.023 | [12] 0.036 | [13] 0.025 | [14] 0.011 | [15] -0.004 | [16] 0.012 | [17] 0.029 | [18] 0.069 | [19] 0.021 | [20] -0.041

FANCI (UniProt Q9NVI1)
active: [1] -0.277
inactive: [2] -0.159 | [3] 0.127 | [4] -0.077 | [5] -0.022 | [6] -0.093 | [7] 0.072 | [8] 0.066 | [9] -0.013 | [10] -0.188 | [11] -0.022 | [12] -0.099 | [13] -0.13 | [14] -0.103 | [15] -0.111 | [16] -0.179 | [17] 0.041 | [18] -0.002 | [19] 0.003 | [20] -0.02

GALNT2 (UniProt Q10471)
UniProt Q10471, sequence (Q10471 whole entry, looked up): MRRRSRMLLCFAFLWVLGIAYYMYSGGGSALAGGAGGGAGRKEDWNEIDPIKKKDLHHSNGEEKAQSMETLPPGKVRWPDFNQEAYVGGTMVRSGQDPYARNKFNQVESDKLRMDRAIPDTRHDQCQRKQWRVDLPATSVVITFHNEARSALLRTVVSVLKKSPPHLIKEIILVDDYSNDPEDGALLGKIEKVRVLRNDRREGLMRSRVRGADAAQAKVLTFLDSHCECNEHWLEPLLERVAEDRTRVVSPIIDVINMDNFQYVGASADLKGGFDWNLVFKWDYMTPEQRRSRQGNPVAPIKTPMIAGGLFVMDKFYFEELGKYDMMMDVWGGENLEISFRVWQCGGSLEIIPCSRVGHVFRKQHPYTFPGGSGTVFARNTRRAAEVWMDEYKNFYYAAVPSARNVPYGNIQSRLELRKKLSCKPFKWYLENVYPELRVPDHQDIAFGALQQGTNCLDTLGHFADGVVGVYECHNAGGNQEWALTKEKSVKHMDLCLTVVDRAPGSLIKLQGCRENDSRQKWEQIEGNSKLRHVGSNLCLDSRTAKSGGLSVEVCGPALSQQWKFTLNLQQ
inactive: [1] -0.082 | [3] 0.027 | [4] -0.004 | [5] 0.003 | [6] -0.034 | [7] -0.021 | [8] 0.027 | [9] -0.079 | [10] -0.077 | [11] -0.025 | [12] 0.005 | [13] -0.012 | [14] 0.013 | [15] 0.004 | [16] 0.023 | [17] -0.046 | [18] -0.015 | [19] 0.036 | [20] -0.017
active: [2] -0.377

GNAI3 (UniProt P08754)
UniProt P08754, sequence (P08754 whole entry, looked up): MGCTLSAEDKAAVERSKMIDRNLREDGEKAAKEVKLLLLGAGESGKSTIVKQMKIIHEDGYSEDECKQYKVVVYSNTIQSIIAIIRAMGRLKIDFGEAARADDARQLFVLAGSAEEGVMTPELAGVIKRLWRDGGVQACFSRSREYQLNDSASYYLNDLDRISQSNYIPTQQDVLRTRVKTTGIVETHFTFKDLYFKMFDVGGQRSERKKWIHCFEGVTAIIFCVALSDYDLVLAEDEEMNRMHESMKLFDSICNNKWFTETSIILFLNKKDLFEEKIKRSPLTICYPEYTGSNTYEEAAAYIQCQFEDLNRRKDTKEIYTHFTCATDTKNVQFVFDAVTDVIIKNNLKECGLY
inactive: [1] 0.089 | [2] 0.147 | [3] -0.011 | [4] 0.014 | [5] 0.036 | [6] -0.071 | [7] -0.012 | [8] -0.101 | [9] -0.046 | [10] 0.075 | [11] 0.063 | [12] -0.011 | [13] -0.02 | [14] 0.046 | [15] 0.093 | [16] -0.041 | [17] -0.009 | [18] 0.025 | [19] -0.004 | [20] -0.003

FEN1 (UniProt P39748)
inactive: [1] -0.073 | [2] -0.037 | [3] 0.086 | [4] 0.109 | [5] -0.13 | [6] -0.174 | [7] 0.155 | [8] 0.17 | [9] -0.057 | [10] -0.283 | [11] -0.087 | [12] -0.028 | [13] -0.099 | [14] 0.116 | [15] -0.092 | [16] -0.139 | [17] -0.128 | [18] 0.183 | [19] 0.054 | [20] -0.087

HK2 (UniProt P52789)
UniProt P52789, sequence (P52789 whole entry, looked up): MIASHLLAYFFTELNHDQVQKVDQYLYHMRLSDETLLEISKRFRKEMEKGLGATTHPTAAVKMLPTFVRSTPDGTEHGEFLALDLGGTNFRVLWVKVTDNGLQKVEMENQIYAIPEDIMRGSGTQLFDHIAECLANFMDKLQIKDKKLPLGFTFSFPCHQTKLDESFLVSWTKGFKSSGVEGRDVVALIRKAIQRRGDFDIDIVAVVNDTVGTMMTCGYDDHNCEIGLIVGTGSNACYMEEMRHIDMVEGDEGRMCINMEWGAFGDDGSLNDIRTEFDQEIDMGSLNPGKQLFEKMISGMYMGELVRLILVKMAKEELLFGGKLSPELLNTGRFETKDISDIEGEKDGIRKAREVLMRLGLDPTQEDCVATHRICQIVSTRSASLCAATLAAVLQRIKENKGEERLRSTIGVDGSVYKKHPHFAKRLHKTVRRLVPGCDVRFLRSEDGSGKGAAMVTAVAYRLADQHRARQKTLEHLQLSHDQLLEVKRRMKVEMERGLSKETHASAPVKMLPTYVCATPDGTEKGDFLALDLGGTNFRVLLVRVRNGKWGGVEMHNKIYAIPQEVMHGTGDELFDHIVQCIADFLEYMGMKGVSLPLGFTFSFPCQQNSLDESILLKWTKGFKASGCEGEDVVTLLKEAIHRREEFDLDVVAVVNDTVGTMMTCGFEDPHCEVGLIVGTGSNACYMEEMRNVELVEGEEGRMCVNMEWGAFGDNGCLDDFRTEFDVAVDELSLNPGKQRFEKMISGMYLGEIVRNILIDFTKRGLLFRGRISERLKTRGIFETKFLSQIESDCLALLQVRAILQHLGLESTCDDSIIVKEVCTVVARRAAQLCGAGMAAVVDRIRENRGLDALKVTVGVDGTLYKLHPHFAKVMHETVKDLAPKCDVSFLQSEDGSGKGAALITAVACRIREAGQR
inactive: [1] -0.156 | [3] 0.086 | [4] 0.049 | [5] -0.127 | [6] 0.016 | [7] -0.001 | [8] 0.032 | [9] -0.028 | [10] -0.038 | [11] 0.008 | [12] -0.075 | [13] -0.054 | [14] -0.006 | [16] -0.08 | [17] -0.011 | [18] -0.045 | [19] 0.026 | [20] -0.005
active: [2] -0.813 | [15] -0.334

GNG5 (UniProt P63218)
UniProt P63218, sequence (P63218 whole entry, looked up): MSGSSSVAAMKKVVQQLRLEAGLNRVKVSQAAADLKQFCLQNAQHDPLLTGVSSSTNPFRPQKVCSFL
inactive: [1] 0.105 | [2] 0.033 | [3] -0.117 | [5] 0.059 | [6] 0.004 | [7] -0.07 | [8] -0.045 | [9] -0.014 | [10] 0.144 | [11] 0.022 | [12] 0.033 | [13] 0.019 | [14] 0.049 | [15] 0.028 | [16] -0.041 | [17] -0.002 | [18] -0.041 | [19] -0.073 | [20] -0.008
active: [4] 0.556
